High-throughput results from PubChem.
BoNT A protease – BoNT A light chain protease inhibition. multiplex microsphere protease substrate cleavage, flow cytometry. inhibition, % at 10 µM. 0.17% of 360,000 active; note: plate controls were buffer without enzyme for full effect and enzyme alone for no effect
Anthrax LF inh2 – blocks Bacillus anthracis lethal factor protease; P15917; multiplex microsphere protease cleavage assay, LF; inhibition, % at 10 µM; 0.12% of 360,000 active; AID 588501; note: plate controls were buffer without enzyme for full effect and enzyme alone for no effect
TcdB GH inh – TcdB glycohydrolase inhibition; 0.24% of 350,000 active; inhibition, % at 9.99 µM; TcdB glycohydrolase enzymatic assay, plate reader; P18177; in the data active = inhibition above about 10%
Bead autofluor – compound fluorescence in toxin protease inhibitor counterscreen; 3.1% of 360,000 active; compound autofluorescence counterscreen, microsphere flow cytometry; hits give high values; AID 624483; fluorescence intensity (test concentration not listed); in the data active = fluorescence intensity above about 16000; inconclusive = no clear call, values can overlap the other calls
BoNT-F LC inh – BoNT F light chain protease inhibition | Multiplex microsphere protease cleavage assay, flow cytometry | inhibition, % at 10 µM | 0.22% of 360,000 active; in the data active = inhibition above about 35%, passing the limit was not always enough; inconclusive = no clear call, values can overlap the other calls; note: plate controls were buffer without enzyme for full effect and enzyme alone for no effect
The depositor's hits bear a star; ? = inconclusive; / = not tested or not shown. Many of the other results were omitted from the sample, so hits are more common in it than they were. Cut-off read from the data, not from the text of the source, unless noted: active = inhibition above about 30%; inconclusive = no clear call, values can overlap the other calls; inactive = below that.

SMILES | BoNT A protease | Anthrax LF inh2 | TcdB GH inh | Bead autofluor | BoNT-F LC inh
COc1ccc(C)cc1NC(=O)C1CC(=O)OC12CCCCC2 (stereo unspecified) | -1 | -1 | -3 | 22901* | -1
COc1ccc(N2CC(O)(c3ccc(C)cc3)[N+]3=C2CCCC3)cc1 (stereo unspecified) | 0 | 4 | 2 | 3530 | 1
C[C@H]1CN([C@@H](C)CO)S(=O)(=O)c2ccc(-c3cccc(F)c3)cc2O[C@H]1CN(C)S(=O)(=O)c1ccccc1 | / | / | -1 | / | /
COc1ccc(C(C)NC(=O)Cc2cccs2)cc1 (stereo unspecified) | -3 | -3 | 0 | 3063 | 3
CO[C@@H]1CN(C)C(=O)c2ccc(NC(=O)Cc3ccccc3)cc2OC[C@H](C)N(CC2CC2)C[C@@H]1C | / | / | 1 | / | /
CCc1cc(=O)oc2cc(C)c(CN3CCCC3)c(O)c12 | -2 | -4 | / | 17050* | -9
C[C@H](NC(=O)CCn1nnc2ccccc2c1=O)C(=O)O | / | / | 0 | / | /
CCn1c(COc2cccc(OC)c2)nnc1SCC(=O)Nc1ccccc1C(=O)OC | ? | 1 | 5 | 19252* | 6
CCn1c(=O)c(C(=O)NCc2ccc(Cl)cc2)c(O)c2ccccc21 | 1 | 4 | 0 | 3888 | ?
COC(=O)CCC(=O)NNC(=O)c1cccc(Cl)c1 | -6 | -2 | / | 25239* | -7
O=C(CSCc1ccc(F)cc1)N1CCN(c2ccc(F)cc2)CC1 | 1 | -1 | / | 10897 | 2
C[C@@H]1CCCCO[C@H](CN(C)C(=O)c2ccccc2)[C@@H](C)CN([C@@H](C)CO)C(=O)c2cc(NC(=O)Nc3ccccc3)ccc2O1 | / | / | -21 | / | /
COc1cc(Cl)c(C)cc1NC(=O)CSc1ccc(C)cc1 | -3 | 0 | 1 | 23633* | -4
CNC[C@H]1Oc2ccc(NC(=O)Cn3cnnn3)cc2CC(=O)N([C@@H](C)CO)C[C@@H]1C | / | / | 0 | / | /
FC(F)(F)c1cccc(Cn2nnnc2-c2cc(Cl)cc(Cl)c2)c1 | ? | -2 | 2 | 16997* | -3
COc1ccc(C2=NOC3(CC(=O)N(c4ccc5ccccc5c4)C3=O)C2)c(OC)c1 (stereo unspecified) | ? | -2 | -4 | 17080* | -7
CC(C)OC(=O)c1cc(C(=O)c2cc(F)ccc2O)coc1=N | 0 | -2 | / | 16808* | -1
Cc1cc(NC(=O)CN2CCN(S(=O)(=O)c3ccc(Cl)cc3)CC2)no1 | 0 | 0 | / | 19724* | -1
C[C@H](CO)N1C[C@H](C)[C@H](CN(C)Cc2ccccc2C(F)(F)F)OCc2cn(nn2)CCCC1=O | / | / | 0 | / | /
O=C(NNC1=NCCC1)c1cccc(Br)c1 | 0 | -1 | / | 4194 | 22
COC(=O)COc1nsnc1N1CCOCC1 | -6 | -13 | / | 24961* | -9
O=C(NCCCN1CCOCC1)c1ccc(CS(=O)(=O)c2cccc(C(F)(F)F)c2)o1 | -2 | -2 | / | 22992* | -4
CN(CC(=O)Nc1ccccc1C(=O)N1CCCC1)S(=O)(=O)c1ccc(Br)cc1 | -2 | 0 | / | 24180* | -3
COc1cc(C2C(C#N)=C(N)Oc3c2oc(CO)cc3=O)ccc1OC(C)C (stereo unspecified) | ? | -1 | / | 20218* | -2
CCc1nc(Nc2ccncc2)c2oc3ccccc3c2n1 | 0 | -1 | / | 20587* | -2
SMILES | BoNT A protease | Anthrax LF inh2 | TcdB GH inh | Bead autofluor | BoNT-F LC inh
C/C=C/c1ccc([C@@H]2[C@H](CO)N(C(=O)CC)C23CN(CCC(F)(F)F)C3)cc1 | / | / | 0 | / | /
CC(=O)NC(Cc1ccccc1)C(=O)NC1CCN(C(=O)c2ccc([N+](=O)[O-])cc2)CC1 (stereo unspecified) | 0 | 0 | / | 2477 | -4
CO[C@H]1CN(C)C(=O)c2cc(NC(=O)c3ccccc3)ccc2OC[C@@H](C)NC[C@@H]1C | / | / | 0 | / | /
O=C(CSc1nc2cc3ccccc3cc2[nH]1)Nc1ccc(F)cc1 | ? | -1 | / | 23788* | 1
CCOc1cc2[nH]c(=O)n(CCCCC(=O)N3CCCCCC3)c(=O)c2cc1OCC | 0 | -5 | / | 9452 | 13
COc1ccc(NC(=O)Nc2cccc3c2O[C@H](CN(C)C(=O)Nc2c(C)noc2C)[C@H](C)CN([C@H](C)CO)C3=O)cc1 | / | / | 1 | / | /
Cc1c(Cl)c(C(=O)NC2C3CC4CC(C3)CC2C4)nn1C (stereo unspecified) | ? | -5 | / | 21785* | 0
CNC[C@@H]1Oc2ccc(NS(=O)(=O)c3ccc(C)cc3)cc2CC(=O)N([C@@H](C)CO)C[C@@H]1C | / | / | 1 | / | /
COCC#Cc1ccc([C@H]2[C@@H](CO)N3C(=O)CN(C(=O)c4ccncc4)C[C@@H]23)cc1 | / | / | 0 | / | /
COc1cc(OC)cc(C(=O)Nc2ncc3c(n2)CC(C)CC3=O)c1 (stereo unspecified) | 1 | -1 | / | 2092 | 5
O=C1NC(=O)N(CCC2=CCCCC2)C(=O)/C1=C/c1cccs1 | 12 | ? | 3 | 3753 | 37*
Cc1cc(C(F)(F)F)nn1CCCNC(=O)c1cnccn1 | ? | -2 | 1 | 23254* | 0
COc1ccc(/C=N/NC(=O)c2c(C)nc3ccc(Cl)cn23)cc1OC | -1 | 13 | 1 | 3984 | -8
Cc1cc(C)cc(N=Cc2ccc([N+](=O)[O-])s2)c1 | 0 | 1 | / | 2448 | -17
COC(=O)C(c1ccccc1)C(CC(=O)c1ccccc1)c1ccccc1 (stereo unspecified) | 0 | -8 | 0 | 3544 | -2
COc1ccc(S(=O)(=O)N2CCC(C)CC2)cc1N(C)S(=O)(=O)c1ccccc1 | -2 | -2 | 0 | 6507 | 14
Cc1nc(SCC(=O)c2ccc(F)cc2)n[nH]1 | 1 | 0 | / | 21307* | 2
COc1ccc(S(=O)(=O)N[C@@H]2C=C[C@H](CC(=O)NCc3ccccc3F)O[C@@H]2CO)cc1 | / | / | -1 | / | /
CCOC(=O)N1CCC(NC(=O)C2CCN(C(=O)N3CC(C)Oc4ccccc43)CC2)CC1 (stereo unspecified) | -1 | 0 | 1 | 16437* | 1
CCCNC(=O)N1C[C@@H](O)COC[C@H]2O[C@H](CC(=O)N3CCOCC3)CC[C@@H]21 | / | / | -1 | / | /
O=C(Nc1ccccc1)c1cccnc1N1CCCC1 | ? | -5 | / | 17182* | -7
CC(C)Cn1c(-c2csc3c2CCCC3)n[nH]c1=S | -3 | -7 | 2 | 17069* | -8
Nc1ccc(N2CCCCC2)c2nonc12 | 33* | 9 | 1 | 3405 | -22
C[C@H]1CN([C@@H](C)CO)C(=O)c2cc(NC(=O)CCN3CCOCC3)ccc2O[C@H]1CN(C)C(=O)NC1CCCCC1 | / | / | 0 | / | /
CCC(C)Nc1c2c(nc3c(-c4ccccc4)c(C)nn13)CCC2 (stereo unspecified) | -6 | -3 | 0 | 22116* | -8
COc1ccc(CCNC(=O)c2nnc(Cc3c(F)cccc3Cl)o2)cc1OC | 0 | 1 | / | 3713 | 6
COc1ccc(S(=O)(=O)N(C)CC(=O)Nc2cccc(C(C)=O)c2)cc1Cl | 7 | 0 | / | 18037* | 11
COc1ccc2c3c(n(C)c2c1)[C@@H](CO)N(C(=O)NC(C)C)CC31CCN(C(=O)NC(C)C)CC1 | / | / | -1 | / | /
CCCC(=O)Nc1ccc2c(c1)C(=O)N(C)C[C@H](OC)[C@@H](C)CN(C)[C@H](C)CO2 | / | / | 1 | / | /
